For 14 compounds, growth results are on record in PubChem BioAssay (NCI).

About 83,000 compounds went through this panel and 20% of them were active in at least one assay; those are over-represented in the sample as a whole.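 Single-concentration screen, 48 h exposure, 96-well plates. Endpoint: percent growth. Below 10 = active.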 A number with no mark means an inactive call. The source made the active and inactive calls.

Among the test systems are SR leukemia; RPMI-8226 leukemia; OVCAR-8 ovarian; OVCAR-5 ovarian; OVCAR-4 ovarian; SK-OV-3 ovarian; IGROV1 ovarian; OVCAR-3 ovarian; HS 578T breast; NCI/ADR-RES ovarian.
Common to all, as to test: NCI-60 one-dose screen, 48 h (100 = growth as untreated, 0 = no growth, -100 = all killed)
Details in all cases: 10 µM unless noted

As to `O=C(c1cccc(N2CCOCC2)n1)c1c[nH]c2ccccc12`, the growth with SR leukemia was 95.7%; in the test on RPMI-8226 leukemia, 96.6%; with OVCAR-8 ovarian, 89.9%; in the test with OVCAR-5 ovarian it was 105%; in the test with OVCAR-4 ovarian, 82.3%; in the test with SK-OV-3 ovarian it was 164%. In addition, the growth in the test with IGROV1 ovarian is 70%; in the test on OVCAR-3 ovarian, 91%; in the test on HS 578T breast, 89.2%; in the test with NCI/ADR-RES ovarian, 97.2%.
`CS(=O)(=O)Nc1cc(-c2ccc3ncnc(Nc4ccc(F)c(Cl)c4)c3c2)ccc1Cl`: the growth with SR leukemia is 35.1%; in the test on RPMI-8226 leukemia it was 37.4%; in the test with OVCAR-8 ovarian, 52%; in the test with OVCAR-5 ovarian, 53.9%; with OVCAR-4 ovarian, 52.5%; with SK-OV-3 ovarian it was 17.7%. For the same compound, the growth in the test with IGROV1 ovarian is -3.25% (active); with OVCAR-3 ovarian, 36.3%; in the test with HS 578T breast, 18.9%; in the test with NCI/ADR-RES ovarian, 41.6%.
For the compound `Cc1c(O)cc(-c2cnc(N/N=C/c3ccccc3)s2)c(O)c1C`, the growth is 95.3% with SR leukemia; 51.5% in the test with RPMI-8226 leukemia; 84.4% in the test with OVCAR-8 ovarian; 110% in the test on OVCAR-5 ovarian; 63.5% with OVCAR-4 ovarian; 102% with SK-OV-3 ovarian. Further, the growth is 83.8% in the test on IGROV1 ovarian, 95.5% in the test on OVCAR-3 ovarian and 91.2% in the test with HS 578T breast.
For `Clc1ccc2nn3c4ccccc4c(OCCN4CCOCC4)nc3c2c1`, the growth in the test on SR leukemia is 88.1%; with RPMI-8226 leukemia it was 91.8%; in the test with OVCAR-8 ovarian it was 85%; in the test with OVCAR-5 ovarian, 93.2%; in the test on OVCAR-4 ovarian, 90%; in the test with SK-OV-3 ovarian, 94.1%. The growth was 71% in the test with IGROV1 ovarian, 97.5% in the test on OVCAR-3 ovarian, 97.5% with HS 578T breast and 80.4% with NCI/ADR-RES ovarian.
Regarding `C/C(Cc1ccc(Cl)cc1)=C(\c1ccc(OCCN2CCCCCC2)cc1)c1ccc(OC(=O)c2ccccc2)cc1`, the growth with SR leukemia was -14.3% (active); with RPMI-8226 leukemia, -24.6% (active); in the test with OVCAR-8 ovarian, 34.5%; in the test with OVCAR-5 ovarian it was 68.7%; with OVCAR-4 ovarian it was 36.6%; in the test on SK-OV-3 ovarian, 86.9%. The growth in the test with IGROV1 ovarian was 24.4%; with OVCAR-3 ovarian it was 59.1%; in the test on HS 578T breast, 56%.
Take `CC(=O)c1sc(-c2ccc(F)cc2)cc1O`: the growth in the test on SR leukemia is 82.6%; in the test with RPMI-8226 leukemia, 105%; with OVCAR-8 ovarian, 104%; in the test with OVCAR-5 ovarian it was 111%; in the test on OVCAR-4 ovarian, 79.5%; in the test on SK-OV-3 ovarian it was 102%. The growth in the test on IGROV1 ovarian was 115%; in the test with OVCAR-3 ovarian, 109%.
With `COc1ccc(C=Nc2c(C(=O)Nc3cccc(Cl)c3C)sc3nc(C)c(C(=O)/C=C/c4ccc(OC)cc4)cc23)cc1`, the growth in the test on SR leukemia was 30.8%; in the test with RPMI-8226 leukemia, 14.9%; in the test with OVCAR-8 ovarian it was 21%; in the test on OVCAR-5 ovarian, 31.3%; in the test with OVCAR-4 ovarian, 58.2%; in the test on SK-OV-3 ovarian, 40.9%. In addition, the values for the growth in the test with IGROV1 ovarian, with OVCAR-3 ovarian and in the test on HS 578T breast were 38.3%, 4.94% (active) and -1.89% (active), respectively.
In the case of `CC(C)c1ccc2c(c1)CC[C@H]1[C@](C)(C(=O)OCC#CCN3CCCC3)CCC[C@]21C`, the growth in the test on SR leukemia is 52.5%; in the test with RPMI-8226 leukemia, 47.5%; in the test with OVCAR-8 ovarian it was 89%; in the test on OVCAR-5 ovarian, 85.8%; in the test with OVCAR-4 ovarian, 64.4%; in the test with SK-OV-3 ovarian, 88.4%. Further, the growth with IGROV1 ovarian is 90.5%; in the test with OVCAR-3 ovarian it was 77.6%; in the test with HS 578T breast it was 87.6%.
Turning to `O=C1NC(=O)C(c2coc3cc(Br)ccc23)=C1c1c[nH]c2ccccc12`, the growth with SR leukemia was 19.9%; in the test with RPMI-8226 leukemia, 44.2%; in the test with OVCAR-8 ovarian, 51.6%; in the test with OVCAR-5 ovarian it was 87.3%; in the test with OVCAR-4 ovarian, 77.5%; with SK-OV-3 ovarian, 55.6%. Further, the growth in the test with IGROV1 ovarian was 52.2%; in the test on OVCAR-3 ovarian, 20.1%; with HS 578T breast, 43.3%.
Regarding `COc1ccc(C2[C@@H](c3ccccc3)C(=O)N2c2cc(OC)c(OC)c(OC)c2)cc1F` (stereo partly drawn), the growth in the test on SR leukemia was -6.55% (active); in the test on RPMI-8226 leukemia, 6.59% (active); in the test with OVCAR-8 ovarian, 1.85% (active); in the test on OVCAR-5 ovarian it was 65.1%; in the test with OVCAR-4 ovarian it was 59%; in the test with SK-OV-3 ovarian it was 4.86% (active). Besides, the growth in the test on IGROV1 ovarian is 18.8%; in the test with OVCAR-3 ovarian, 9.25% (active); with HS 578T breast, 31.3%.
In the case of `O=S(=O)(Nc1ccc2ccccc2c1)c1ccc(-c2cnc(C3CC3)o2)cc1`, the growth with SR leukemia was 16.5%; in the test on RPMI-8226 leukemia, 12%; in the test on OVCAR-8 ovarian, 24.6%; in the test with OVCAR-5 ovarian it was 48%; in the test with OVCAR-4 ovarian it was 70.4%; in the test on SK-OV-3 ovarian, 32.7%. Further, the values for the growth in the test with IGROV1 ovarian, in the test on OVCAR-3 ovarian and in the test on HS 578T breast were 39.1%, 1.73% (active) and 13.4%, respectively.
`CCCn1c(=S)sc2c(NNC(C)=O)nc(C)nc21`: the growth is 158% in the test with SR leukemia; 93.1% in the test on RPMI-8226 leukemia; 102% in the test with OVCAR-8 ovarian; 98% with OVCAR-5 ovarian; 101% with OVCAR-4 ovarian; 99.9% with SK-OV-3 ovarian. Further, the growth with IGROV1 ovarian is 37.1%; with OVCAR-3 ovarian, 118%; in the test with HS 578T breast, 97.7%.
For `CC1=C2[C@@H](CC1)[C@]1(C)O[C@@](C3CCNCC3)(C[C@H]1OC(=O)CO)[C@H]2OC(=O)/C=C/c1ccccc1`, the growth in the test with SR leukemia is 33.1%; in the test with RPMI-8226 leukemia, 82.3%; in the test with OVCAR-8 ovarian, 84.3%; in the test with OVCAR-5 ovarian it was 99.4%; with OVCAR-4 ovarian, 82.9%; with SK-OV-3 ovarian, 106%. The growth in the test on IGROV1 ovarian is 80.3%; in the test on OVCAR-3 ovarian, 93.9%; in the test with HS 578T breast it was 58.4%.
`CCCCCc1ccc(S(=O)(=O)Nc2ccc3nc(N)oc3c2)cc1`: the growth was 31.1% with SR leukemia; 38.4% in the test with RPMI-8226 leukemia; 53.8% with OVCAR-8 ovarian; 99.5% with OVCAR-5 ovarian; 27.3% in the test with OVCAR-4 ovarian; 81.8% in the test on SK-OV-3 ovarian. Further, the growth in the test on IGROV1 ovarian was 68.4%; in the test with OVCAR-3 ovarian, 64.5%; in the test with HS 578T breast, 73.9%.
